Assay results taken from ChEMBL document CHEMBL3988442, “University of Dundee, Small-Polar-MMV Screening Library” (2021).
Values joined by “and” are separate entries in the source; they are usually repeats but may differ in a detail not shown here. Equal values may be shown once. For part of these data: Potency and affinity values are given separately.

Tests used:
Set-up in all cases: scale not given: direction of the effect not stated beside the values
[1] = target: Protein translocase subunit SecA (Escherichia coli (strain K12)) (UniProt P10408); assay: Assay to Identify E. coli SecA ATPase Inhibitors; format: functional; details: 30 µM
[2] = target: T1, Ubiquitin-activating enzyme e1, putative (Leishmania donovani (strain BPK282A1)) (UniProt E9BSI1); assay: Leishmania donovani Ubiquitin Activating Enzyme (LdE1); format: functional; details: 30 µM
T1 sequence (whole entry): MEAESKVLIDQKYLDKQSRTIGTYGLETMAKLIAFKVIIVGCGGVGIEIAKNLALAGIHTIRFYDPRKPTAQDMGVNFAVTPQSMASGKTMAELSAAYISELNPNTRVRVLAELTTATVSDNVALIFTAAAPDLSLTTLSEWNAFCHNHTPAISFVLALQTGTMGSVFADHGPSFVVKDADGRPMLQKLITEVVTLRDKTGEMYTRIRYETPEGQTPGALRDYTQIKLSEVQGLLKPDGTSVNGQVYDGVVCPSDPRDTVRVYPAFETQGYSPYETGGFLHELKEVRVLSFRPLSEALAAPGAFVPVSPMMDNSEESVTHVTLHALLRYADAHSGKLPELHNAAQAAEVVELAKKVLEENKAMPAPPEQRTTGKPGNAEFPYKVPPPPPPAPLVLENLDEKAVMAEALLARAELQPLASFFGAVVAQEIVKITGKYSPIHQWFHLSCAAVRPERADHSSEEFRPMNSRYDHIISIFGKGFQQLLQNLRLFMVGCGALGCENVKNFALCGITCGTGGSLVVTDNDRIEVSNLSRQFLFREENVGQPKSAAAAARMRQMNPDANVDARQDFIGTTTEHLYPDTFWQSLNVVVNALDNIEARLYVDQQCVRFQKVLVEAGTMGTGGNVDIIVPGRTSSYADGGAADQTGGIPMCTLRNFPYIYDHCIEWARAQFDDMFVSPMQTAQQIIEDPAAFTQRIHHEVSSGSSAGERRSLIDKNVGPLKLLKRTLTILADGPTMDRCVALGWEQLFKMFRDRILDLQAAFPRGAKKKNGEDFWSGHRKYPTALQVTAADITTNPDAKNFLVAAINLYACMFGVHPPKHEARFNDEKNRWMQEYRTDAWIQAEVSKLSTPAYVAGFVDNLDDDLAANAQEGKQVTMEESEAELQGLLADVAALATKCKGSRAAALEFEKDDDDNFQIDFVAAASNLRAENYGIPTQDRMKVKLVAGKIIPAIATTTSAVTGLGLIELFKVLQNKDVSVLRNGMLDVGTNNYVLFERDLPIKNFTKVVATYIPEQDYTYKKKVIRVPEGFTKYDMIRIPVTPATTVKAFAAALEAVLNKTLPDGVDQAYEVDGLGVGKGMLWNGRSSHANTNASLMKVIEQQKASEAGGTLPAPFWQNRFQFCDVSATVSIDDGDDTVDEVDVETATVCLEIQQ

[3] = target: Sialic acid-binding Ig-like lectin 9 (Homo sapiens) (UniProt Q9Y336); assay: Hs-Siglec9 ALPHAscreen SOP 20170721; details: 10 µM
Trypanosoma cruzi = assay: Trypanosoma cruzi phosphomannomutase and mannose-1-phosphate guanylyltransferase assay; format: functional; details: 10 µM
[4] = target: T2, Arginase-2, mitochondrial (Homo sapiens) (UniProt P78540); assay: in vitro enzyme assay to detect the production of urea directly proportional to the activity of Arginase II; format: functional; note: in the data most compounds retested in dose-response had high values
T2 sequence (whole entry): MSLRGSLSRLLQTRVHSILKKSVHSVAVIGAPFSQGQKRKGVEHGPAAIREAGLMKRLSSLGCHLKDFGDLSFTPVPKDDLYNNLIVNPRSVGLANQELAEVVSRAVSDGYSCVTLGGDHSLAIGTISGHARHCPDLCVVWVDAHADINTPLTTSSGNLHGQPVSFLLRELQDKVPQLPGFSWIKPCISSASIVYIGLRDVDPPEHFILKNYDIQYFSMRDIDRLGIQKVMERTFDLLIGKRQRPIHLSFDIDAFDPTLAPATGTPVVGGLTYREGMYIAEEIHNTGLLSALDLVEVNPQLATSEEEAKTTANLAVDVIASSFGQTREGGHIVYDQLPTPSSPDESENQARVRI

[5] = target: T3, Proteasome subunit beta (Trypanosoma cruzi) (UniProt O96673); assay: Trypanosoma cruzi proteasome chymotrypsin-like activity (TcProtChymo) assay.; note: in the data most compounds retested in dose-response had high values; format: functional; details: 9.37 µM
T3 sequence (whole entry): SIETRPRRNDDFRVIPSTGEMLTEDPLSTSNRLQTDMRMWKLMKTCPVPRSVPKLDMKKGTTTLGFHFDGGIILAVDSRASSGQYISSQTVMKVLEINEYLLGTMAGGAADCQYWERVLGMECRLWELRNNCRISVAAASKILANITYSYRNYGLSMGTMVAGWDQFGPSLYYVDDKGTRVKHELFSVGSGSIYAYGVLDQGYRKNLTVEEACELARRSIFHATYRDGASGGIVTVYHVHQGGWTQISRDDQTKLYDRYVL

Homo sapiens = species on record: Homo sapiens; assay: To identify inhibition of the IFN signalling (Jak-Stat) pathway via expression of an eGFP reporter gene under the control of an IFN-stimulated response element (ISRE) containing MxA promoter.; format: functional; details: 30 µM
[6] = target: T4, Tyrosyl-tRNA synthetase, putative (Trypanosoma cruzi (strain CL Brener)) (UniProt Q4DSP6); assay: Trypanosoma cruzi tyrosyl tRNA synthetase (TcYRS) _High Tyrosine SOP; format: functional; details: 30 µM; note: in the data most compounds retested in dose-response had high values
T4 sequence (whole entry): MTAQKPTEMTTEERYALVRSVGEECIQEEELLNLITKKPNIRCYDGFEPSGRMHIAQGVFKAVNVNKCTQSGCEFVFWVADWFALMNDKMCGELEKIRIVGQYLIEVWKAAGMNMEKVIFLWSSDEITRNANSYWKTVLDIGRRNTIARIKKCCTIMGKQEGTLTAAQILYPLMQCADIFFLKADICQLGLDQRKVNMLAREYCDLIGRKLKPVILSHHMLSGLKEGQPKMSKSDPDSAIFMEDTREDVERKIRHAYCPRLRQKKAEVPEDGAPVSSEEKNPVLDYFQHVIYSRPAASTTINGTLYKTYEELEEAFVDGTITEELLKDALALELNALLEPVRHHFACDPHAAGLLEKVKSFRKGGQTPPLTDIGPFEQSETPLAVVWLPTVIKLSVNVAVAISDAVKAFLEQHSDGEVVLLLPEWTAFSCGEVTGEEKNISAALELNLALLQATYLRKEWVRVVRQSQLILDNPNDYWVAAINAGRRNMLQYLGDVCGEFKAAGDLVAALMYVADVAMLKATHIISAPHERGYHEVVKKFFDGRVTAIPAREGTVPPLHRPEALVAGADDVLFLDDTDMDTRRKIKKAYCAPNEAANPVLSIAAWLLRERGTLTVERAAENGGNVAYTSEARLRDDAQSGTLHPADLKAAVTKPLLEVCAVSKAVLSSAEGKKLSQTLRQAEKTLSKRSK

[7] = target: T4, Tyrosyl-tRNA synthetase, putative (Trypanosoma cruzi (strain CL Brener)); assay: Trypanosoma cruzi tyrosyl tRNA synthetase (TcYRS) SOP; format: functional; details: 30 µM
[8] = target: Chromo domain-containing protein 1 (Saccharomyces cerevisiae (strain ATCC 204508 / S288c) (Baker's yeast)) (UniProt P32657); assay: ScCHD-1 Enzyme Inhibition Assay; format: functional; details: 30 µM; note: in the data most compounds retested in dose-response had high values
N/A = assay: Trypanosoma cruzi proteasome luciferase counter-screen; format: functional; details: 9.37 µM

Chain of Sialic acid-binding Ig-like lectin 9 (Homo sapiens) (Q9Y336 whole entry): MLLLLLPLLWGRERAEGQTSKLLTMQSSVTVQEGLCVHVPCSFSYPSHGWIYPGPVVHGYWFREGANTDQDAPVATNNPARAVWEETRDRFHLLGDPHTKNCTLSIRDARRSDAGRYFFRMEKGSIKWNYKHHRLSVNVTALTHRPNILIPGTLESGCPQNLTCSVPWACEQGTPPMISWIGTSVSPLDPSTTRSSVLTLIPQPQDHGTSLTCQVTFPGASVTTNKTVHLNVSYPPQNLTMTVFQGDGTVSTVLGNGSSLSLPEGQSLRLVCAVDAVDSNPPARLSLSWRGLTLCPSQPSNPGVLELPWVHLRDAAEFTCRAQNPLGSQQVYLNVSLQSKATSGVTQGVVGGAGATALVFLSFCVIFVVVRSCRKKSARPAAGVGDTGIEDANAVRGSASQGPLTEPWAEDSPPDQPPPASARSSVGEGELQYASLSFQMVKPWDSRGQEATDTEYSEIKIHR
Chain of Protein translocase subunit SecA (Escherichia coli (strain K12)) (P10408 whole entry): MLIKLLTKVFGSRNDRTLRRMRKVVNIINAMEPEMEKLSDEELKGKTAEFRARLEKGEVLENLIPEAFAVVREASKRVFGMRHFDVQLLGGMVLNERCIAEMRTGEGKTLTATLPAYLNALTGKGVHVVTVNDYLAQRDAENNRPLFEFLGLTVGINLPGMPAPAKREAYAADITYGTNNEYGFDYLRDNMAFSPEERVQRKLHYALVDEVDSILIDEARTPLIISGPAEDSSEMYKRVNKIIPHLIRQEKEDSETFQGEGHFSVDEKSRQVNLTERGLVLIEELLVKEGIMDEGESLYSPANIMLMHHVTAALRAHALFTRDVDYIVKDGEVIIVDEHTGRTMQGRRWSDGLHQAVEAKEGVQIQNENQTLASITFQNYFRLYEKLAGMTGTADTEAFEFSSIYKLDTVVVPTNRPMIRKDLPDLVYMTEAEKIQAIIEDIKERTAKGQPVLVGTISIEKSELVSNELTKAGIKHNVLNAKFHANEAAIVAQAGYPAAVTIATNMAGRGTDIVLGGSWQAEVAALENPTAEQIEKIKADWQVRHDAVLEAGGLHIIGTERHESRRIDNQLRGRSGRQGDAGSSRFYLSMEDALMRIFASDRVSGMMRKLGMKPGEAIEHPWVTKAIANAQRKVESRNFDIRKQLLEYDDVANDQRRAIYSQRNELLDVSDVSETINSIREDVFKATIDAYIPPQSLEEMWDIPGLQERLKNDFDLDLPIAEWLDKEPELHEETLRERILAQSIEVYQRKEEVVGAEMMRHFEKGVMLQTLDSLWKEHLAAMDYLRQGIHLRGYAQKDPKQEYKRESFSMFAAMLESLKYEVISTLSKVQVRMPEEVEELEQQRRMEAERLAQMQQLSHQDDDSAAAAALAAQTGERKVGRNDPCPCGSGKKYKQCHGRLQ
Chain of Chromo domain-containing protein 1 (Saccharomyces cerevisiae (strain ATCC 204508 / S288c) (Baker's yeast)) (P32657 whole entry, the tested form may be a part): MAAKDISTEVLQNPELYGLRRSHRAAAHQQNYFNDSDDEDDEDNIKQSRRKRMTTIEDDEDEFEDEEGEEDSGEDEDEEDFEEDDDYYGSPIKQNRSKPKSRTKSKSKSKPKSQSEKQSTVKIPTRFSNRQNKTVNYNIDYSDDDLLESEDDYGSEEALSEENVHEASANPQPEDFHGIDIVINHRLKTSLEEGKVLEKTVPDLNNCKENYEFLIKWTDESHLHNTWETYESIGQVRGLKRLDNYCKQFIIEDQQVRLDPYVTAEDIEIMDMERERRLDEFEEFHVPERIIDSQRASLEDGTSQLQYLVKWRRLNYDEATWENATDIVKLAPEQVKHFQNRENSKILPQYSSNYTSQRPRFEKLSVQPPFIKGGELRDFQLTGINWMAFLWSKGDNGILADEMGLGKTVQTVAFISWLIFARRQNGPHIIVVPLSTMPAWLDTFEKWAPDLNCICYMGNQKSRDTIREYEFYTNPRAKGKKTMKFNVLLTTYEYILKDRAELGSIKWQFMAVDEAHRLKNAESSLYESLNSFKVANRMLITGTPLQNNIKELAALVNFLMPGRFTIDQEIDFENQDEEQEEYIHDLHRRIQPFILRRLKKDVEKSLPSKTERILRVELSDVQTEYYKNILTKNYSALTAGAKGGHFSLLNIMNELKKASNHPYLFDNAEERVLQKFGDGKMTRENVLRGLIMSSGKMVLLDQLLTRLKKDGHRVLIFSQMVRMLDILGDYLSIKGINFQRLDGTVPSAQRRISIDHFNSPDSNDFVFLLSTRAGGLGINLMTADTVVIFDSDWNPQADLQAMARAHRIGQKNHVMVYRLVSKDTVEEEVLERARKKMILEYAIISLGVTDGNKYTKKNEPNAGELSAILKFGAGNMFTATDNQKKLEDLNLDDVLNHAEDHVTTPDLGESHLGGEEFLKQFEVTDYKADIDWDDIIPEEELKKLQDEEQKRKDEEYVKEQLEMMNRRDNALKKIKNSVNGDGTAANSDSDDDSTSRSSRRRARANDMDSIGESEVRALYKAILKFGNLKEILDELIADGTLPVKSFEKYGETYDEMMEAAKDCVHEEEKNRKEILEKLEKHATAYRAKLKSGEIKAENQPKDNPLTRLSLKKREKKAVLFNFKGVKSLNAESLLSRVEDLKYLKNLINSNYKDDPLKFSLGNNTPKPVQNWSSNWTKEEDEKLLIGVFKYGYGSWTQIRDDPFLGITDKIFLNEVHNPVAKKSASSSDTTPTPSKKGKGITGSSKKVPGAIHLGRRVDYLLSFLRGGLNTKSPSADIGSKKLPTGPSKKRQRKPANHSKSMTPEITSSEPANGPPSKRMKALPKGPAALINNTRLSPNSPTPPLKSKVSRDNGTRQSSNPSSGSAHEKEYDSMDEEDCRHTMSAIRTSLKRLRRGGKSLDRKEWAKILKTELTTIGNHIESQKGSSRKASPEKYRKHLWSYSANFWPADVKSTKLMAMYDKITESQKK

| SMILES | Percent Effect [1] | Percent Effect [2] | Percent Effect [3] | Percent Effect (Trypanosoma cruzi) | Percent Effect ([4]; 33.3 µM) | Percent Effect [5] | Percent Effect (Homo sapiens) | Percent Effect [6] | Percent Effect [7] | Percent Effect [8] | Percent Effect ([4]; 30 µM) | Percent Effect (N/A) |
| --- | --- | --- | --- | --- | --- | --- | --- | --- | --- | --- | --- | --- |
| CC(NC(=O)N1CCN(CCc2ccccc2)CC1)c1nncn1C (stereo unspecified) | -5.57% | 5.33% | 0.0136% | 3.41% | 0.444% | 7.55% | 13.6% | 2.63% | -20.5% | -8.2% |  |  |
| COCCOc1cccc(C(=O)N2CCCC(n3ccnc3C)C2)c1 (stereo unspecified) | -2.56% | 13% | 8.18% | 4.85% | -2.25% | 0.877% | 1.8% | 0% | 18.8% | -12.3% |  |  |
| COCc1nc(CNC2CCSCC2)no1 | -6.18% | 2.7% | 1.55% | 3.98% | 1.75% | 7.36% | -12.7% | 3.72% | 9.76% | -0.943% |  |  |
| Cc1ccn(CCC(=O)N2CCOC(c3nc(-c4cccs4)no3)C2)n1 (stereo unspecified) | 1.88% | 9.33% | 1.5% | -5.52% | 4.42% | 8.7% | 7.42% | 2.12% | 10% | -26.2% |  |  |
| CS(=O)(=O)N1CCN(C(=O)Cn2ccc3c(Cl)cccc32)CC1 | -4.17% | -2.7% | -2.63% | -7.08% | -3.15% | 18.1% | 4.83% | 2.66% | 2.44% | -0.985% | 5.95% |  |
| Nc1nc(CCC(=O)N2CCOC(CC3CCCCC3)C2)cs1 (stereo unspecified) | -7.43% | 0% | 6.25% | 11.3% | -2.45% | 3.25% | 10.9% | 9.04% | 19.5% | 5.38% | 3.78% |  |
| Cc1ccc(N2CC[C@H]3O[C@@H](C(=O)NCc4ccco4)CC[C@H]32)nn1 | -3.84% | 11.7% | -7.1% | 0.487% | 4.05% | 34.9% and 42.6% and 44.7% | 2.02% | 12.1% | 12.8% | -1.01% |  | 17.7% and 15.6% |
| COc1cccc(-c2noc(C3CCN(Cc4cccs4)C3)n2)c1 (stereo unspecified) | 4.18% | 4% | -7.16% | -5.33% | 1.77% | 57.3% and 54.2% and 60.1% | 16% | -3.17% | 7.5% | -23.7% |  | 26.2% and 26.8% |
| COc1cccc(-c2nc(CNCCn3cccn3)cs2)c1 | -0.562% | -2.56% | -1.83% | -5.54% | 2.46% | 59.5% and 60.9% and 43.9% | 37.8% | 4.31% | 6.02% | 1.48% |  | 31.8% and 30.9% |
| COCc1noc(-c2ccc(N3CCCCC3CO)nc2)n1 (stereo unspecified) | -2.04% | -5.41% | 7.35% | -0.485% | 6.64% | 62% and 48.5% and 57.3% | 2.19% | 0.532% | 0% | -0.226% |  | 26.9% |
| Cc1ccccc1CC(=O)N(C)C1CCN(c2ccccn2)CC1 | -6.18% | 10.7% | 3.6% | 5.22% | -1.33% | 15% | 6.38% | 5.79% | 12.8% | -17.5% |  |  |
| Cc1ccsc1CN(C)Cc1nc2c(cnn2C)c(=O)[nH]1 | 0.7% | 15.4% | -7.51% | 0.845% | 2.05% | 10.7% | 27.3% | 7.18% | 18.1% | -3.14% |  |  |
